# Screen size: about 68,000 compounds; about 2,700 (4%) showed an effect of 50% or more. The list comes from a sample in which strong results are over-represented; it also holds similar structures and randomly drawn compounds.
# Test system: Plasmodium berghei
# Experiment: Screen against P. berghei liver stage (PbLuc), transformed with Luciferase, at 2uM
# Assay type: functional, HepG2
# Conditions: tested at 2 uM
row,SMILES,INHIBITION [%]
1,CN(CCn1cccn1)S(=O)(=O)c1cccc(F)c1C#N,-2.19
2,Cc1occc1C(=O)N1CCn2c(COCC3CC3)cnc2C1C (stereo unspecified),-5.65
3,O=C(c1ccc(O)nc1)N1CCc2ccc(O)cc2C1,55.39
4,CN(C)c1nccc(N(C)C2CCCCC2)n1,38.67
5,CCS(=O)(=O)N1CCc2c(cccc2NCc2nc(C)c(C)o2)C1,-23.97
6,CC(C)c1nccc(C2CC(=O)Nc3n[nH]c(C4CCC4)c32)n1 (stereo unspecified),53.33
7,COCC1CC2(CCN(Cc3cccc(C#N)c3)CC2)CN1C(C)C (stereo unspecified),-52.61
8,O=C1N(CC2CCCCC2)CCCC1(O)CN1CCc2[nH]ncc2C1 (stereo unspecified),29.9
9,COc1ccc2[nH]cc(C(=O)CNc3nc(C)cs3)c2c1,20.71
10,CC(C)n1nc(Cn2cccn2)c2c1CN(CC1CCOC1)C2 (stereo unspecified),20.2
11,O=C(c1ccc(O)nc1)N1CCN(C(=O)c2ccc(F)c(F)c2)CC1,-18.09
12,Cc1cccc(NCc2ncc(C(C)(C)C)o2)c1,75.37
13,CCOCC(=O)NCCC(O)c1ccoc1 (stereo unspecified),1.3
14,CN1CCN(C(=O)Cc2cccc(F)c2)Cc2cccnc21,26.09
15,Fc1cccc(N2CCc3ncnc(N4CCOCC4)c3CC2)c1,-7.49
16,Cc1cc(C(=O)NC2CCN(CC(N)=O)CC2)nn1C(C)(C)C,61.06
17,CC(Cc1c(F)cccc1F)NC(=O)CSCC(N)=O (stereo unspecified),14.19
18,CC(C)CN1CCc2[nH]cnc2C12CCN(C(=O)c1cnn(C)c1)CC2,51.14
19,Cc1cccc2cc(CO)c(N3Cc4cnc(C(C)(C)C)nc4C3)nc12,30.89
20,O=C(NCCCn1cccn1)N1CCCC1c1ccsc1 (stereo unspecified),16.21
21,CCCn1nccc1NC(=O)CN1CCCC1Cn1cccn1 (stereo unspecified),33.9
22,CC(C)c1nnc2n1CCN(C(=O)CN(C)Cc1ccccc1)C2,-58.05
23,Cc1cnn(CCNCC(O)COc2ccc(F)cc2)c1 (stereo unspecified),-0.05
24,CC(C)N1CC(NC(=O)c2ccc(Cl)s2)CC1=O (stereo unspecified),-28.5
25,Cc1cccc(CN2CCO[C@H]3[C@@H](OCc4ccncc4)CC[C@@H]32)n1,15.78
26,CCc1nc(CN2CCCN(C(=O)c3occc3C)CC2)cs1,21.52

row,SMILES,INHIBITION [%]
1,CCc1cc(N2CCC(n3cc(C(=O)NCC(C)C)nn3)CC2)ncn1,-71.68
2,Cc1csc(N2CCN(Cc3nnsc3Cl)CC2C)n1 (stereo unspecified),-39.79
3,CO[C@@H]1CCC[C@@H](NC(=O)C(C)(C)c2cccc(F)c2)[C@H]1O,-21.9
4,Cc1ccc(CNC(C)c2ccc(N3CCN(C)CC3)c(F)c2)o1 (stereo unspecified),14.89
5,CC(C)COC(C)C(=O)N1CCCC1 (stereo unspecified),52.6
6,Cc1cccc(OCCC(=O)N2CCCN(CC(N)=O)CC2)c1C,-5.2
7,Cc1nn(C)c(C)c1NC(=O)CN1CCCC1c1c(C)nn(C)c1C (stereo unspecified),23.42
8,CNc1cc(N2CCCC2CNCc2cnc(C)s2)ncn1 (stereo unspecified),47.3
9,CC(C)NC(=O)N1CCC[C@H]1C(=O)NCCCc1cccc(F)c1,-22.24
10,NC(=O)CC1CC2(CCNCC2)c2cc(F)ccc21 (stereo unspecified),-8.62
11,c1csc(CN2CCC3(CCOCC3COCC3CC3)CC2)n1 (stereo unspecified),-23.51
12,CCCC(=O)NS(=O)(=O)c1ccc(C#N)c(C(F)(F)F)c1,4.68
13,CCOCC(=O)N1C[C@@H]2COC[C@H](c3nc(C)no3)[C@@H]2C1,64.16
14,CCc1nc(CN2CCCC(NCc3nc(C)c(C)o3)C2)no1 (stereo unspecified),36.73
15,CNC(=O)c1ccc(C(=O)N2CCCC(n3cc(C)cn3)C2)cn1 (stereo unspecified),16.64
16,CCc1nc2ccccc2n1C(CC)C(=O)N(C)Cc1noc(C)n1 (stereo unspecified),-0.85
17,CC(C)CN1C[C@H](COCc2ccccc2)Oc2ncccc2C1=O,37.74
18,CCS(=O)(=O)N1CCC(c2nnc(C(F)(F)F)o2)CC1,14.97
19,O=C(C1CCC1)N1CCC2(CCCN2CC2CC2)CC1,55.66
20,COc1no[n+]([O-])c1-c1ccccc1,32.19
21,CN1CCN(C)C2(CCN(Cc3ccsc3)CC2)C1=O,59.5
22,CC(=O)N1CC2(CCCC2)c2ccccc21,3.01
23,CC(C)S(=O)(=O)NCC1CCCN(C(=O)c2ccc3c(c2)OCCO3)C1 (stereo unspecified),21.39
24,CCOc1cc(CN(C)CCC#N)ccc1OC(F)F,14.17
25,Cn1cc(CC(CNC(=O)Nc2cccc(Cl)c2)C(N)=O)cn1 (stereo unspecified),31.78
